In PMC4336329 (PLoS ONE, 2015):
In all, about 310,000 compounds went through this assay and about 14,000 (4.5%) showed an effect of 50% or more. The effect is printed as a negative number. The entries come from a sample that favours strong results as a whole.

Molecular target: human ether-à-go-go-related gene (hERG) potassium channel (human, UniProt Q12809)
Assay: primary screen, population patch clamp on CHO cells stably expressing hERG; higher = less effect of the substance
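Note: peak tail current of the secondary pulse compared with the same well before compound.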

Chain of human ether-à-go-go-related gene (hERG) potassium channel (Q12809 whole entry, looked up): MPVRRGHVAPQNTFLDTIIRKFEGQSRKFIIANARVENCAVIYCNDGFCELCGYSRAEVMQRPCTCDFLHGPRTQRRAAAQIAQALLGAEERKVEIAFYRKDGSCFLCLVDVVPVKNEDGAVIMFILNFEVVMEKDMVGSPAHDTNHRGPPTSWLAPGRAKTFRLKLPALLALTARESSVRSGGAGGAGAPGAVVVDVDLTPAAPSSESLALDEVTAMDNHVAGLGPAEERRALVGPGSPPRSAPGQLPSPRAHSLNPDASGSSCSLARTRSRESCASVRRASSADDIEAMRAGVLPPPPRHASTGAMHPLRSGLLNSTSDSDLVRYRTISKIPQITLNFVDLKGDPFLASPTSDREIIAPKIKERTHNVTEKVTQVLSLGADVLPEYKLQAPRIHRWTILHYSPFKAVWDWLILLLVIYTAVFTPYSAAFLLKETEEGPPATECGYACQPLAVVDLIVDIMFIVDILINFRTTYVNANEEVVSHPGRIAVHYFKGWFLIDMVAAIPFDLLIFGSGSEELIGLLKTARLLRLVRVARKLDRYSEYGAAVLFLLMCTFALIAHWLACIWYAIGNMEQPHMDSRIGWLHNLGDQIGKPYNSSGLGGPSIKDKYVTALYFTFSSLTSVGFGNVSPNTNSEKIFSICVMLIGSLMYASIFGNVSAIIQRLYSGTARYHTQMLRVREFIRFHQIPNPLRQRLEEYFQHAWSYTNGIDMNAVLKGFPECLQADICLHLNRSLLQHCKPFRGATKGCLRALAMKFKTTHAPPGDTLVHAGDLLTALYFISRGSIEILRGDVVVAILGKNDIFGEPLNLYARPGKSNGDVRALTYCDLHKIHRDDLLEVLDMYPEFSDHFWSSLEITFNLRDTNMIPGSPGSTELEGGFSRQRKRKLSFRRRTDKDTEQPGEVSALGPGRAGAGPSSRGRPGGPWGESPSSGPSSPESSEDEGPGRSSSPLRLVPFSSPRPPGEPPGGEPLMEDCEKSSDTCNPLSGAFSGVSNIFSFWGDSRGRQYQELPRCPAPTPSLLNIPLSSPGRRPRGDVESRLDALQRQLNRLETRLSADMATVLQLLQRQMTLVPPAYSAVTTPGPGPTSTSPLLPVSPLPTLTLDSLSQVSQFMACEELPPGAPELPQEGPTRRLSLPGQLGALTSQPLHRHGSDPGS

Row | Structure (SMILES) | hERG current change (%, negative = inhibition) at 10uM [%]
1 | Cc1oc2c(C)c3oc(=O)c(CCC(=O)NCCCn4ccnc4)c(C)c3cc2c1C | -35.9
2 | Cc1ccc(CN2CCN(Cc3cccn3-c3ccccn3)CC2CCO)cc1 (centres unmarked) | -82
3 | COc1ccc(NC(=O)CCOc2ccc(C)cc2)cc1S(=O)(=O)N1CCOCC1 | -34.9
4 | COc1ccccc1Nc1nc(C)cc(=O)[nH]1 | -7.91
5 | COc1ccc(N/C=C/C(=O)c2cc(OC)c(OC)c(OC)c2)cc1 | -8.76
6 | FC(F)(F)c1cccc(CNC2CCN(Cc3ccccc3)CC2)c1 | -28.3
7 | CC1CCN(CC(O)COC2CC(C)CC(C)(C)C2)CC1.Cl (centres unmarked) | -54.5
8 | O=C(NCc1ccco1)c1ccccc1NS(=O)(=O)c1cccs1 | 3.9
9 | COCc1ccc(C(=O)N(C)C2CCCN(Cc3ccccc3F)C2)o1 (centres unmarked) | 0.722
10 | CCCn1c(NC(=O)c2ccccc2Br)nc2ccccc21 | 16.2
11 | O=C(CSc1ncn[nH]1)Nc1ccc(Cl)c(Cl)c1 | 0.453
12 | NC(=O)c1cnn2c(-c3cccc(C(F)(F)F)c3)ccnc12 | -2.33
13 | Nc1cccnc1S(=O)(=O)c1cccc(C(F)(F)F)c1 | 5.59
14 | CCc1sc(C(=O)N2CCC3(CC2)OCCO3)cc1Br | -7.08
15 | NC(=O)C1CCN(C(=O)CCSCc2ccc(Cl)c(Cl)c2)CC1 | -13.3
16 | COc1ccc(N(C(=O)c2ccco2)S(=O)(=O)c2ccccc2)cc1 | -44.3
17 | Cc1cccc(/C=C2\Sc3ccc(C(=O)N4CCOCC4)cc3N(C)C2=O)c1 | -40.7
18 | Cn1c(=O)c2c(nc(SCCN3CCOCC3)n2Cc2ccc(F)cc2)n(C)c1=O | -56
19 | Cc1nnc(-c2ccc(N3CCCCCC3)c([N+](=O)[O-])c2)o1 | -4.52
20 | O=C(CSc1ccc2nnc(-c3cccnc3)n2n1)c1ccccc1 | -70
21 | CCC1Oc2ccccc2N(CC(=O)NCCCN2CCN(c3ccc(OC)cc3)CC2)C1=O (centres unmarked) | -50.4
22 | O=S(=O)(c1ccc(Cl)s1)N1CCc2ccccc2C1 | 7.13
23 | C=CCNC(=O)CN1CCC(O)(c2ccc(F)cc2)CC1 | -5.8
24 | COc1ccc(-c2nnc(SCC(=O)Nc3sc4c(c3C#N)CCCC4)n2-c2ccccc2)cc1 | 15.4

Row | Structure (SMILES) | hERG current change (%, negative = inhibition) at 10uM [%]
25 | CN(C)c1ccc(C(=O)c2ccc(N(C)C)c(N)c2)cc1N | -3.79
26 | COCCCNC(=O)COc1ccc(Br)cc1Cl | -7.88
27 | COc1ccc(Cl)cc1NC(=O)CN(C)C(=O)c1cc2c(F)cccc2s1 | -6.32
28 | CSc1cccc(N2CC(C(=O)NCCN3C(=O)S/C(=C\c4cccnc4)C3=O)CC2=O)c1 (centres unmarked) | -68.3
29 | O=C(CN1CCN(Cc2ccc3c(c2)OCO3)CC1)c1c[nH]c2ccccc12 | -63.5
30 | CC(=O)N1CCN(c2ccc([N+](=O)[O-])c(NCC3CCCO3)c2)CC1 (centres unmarked) | -18.3
31 | COc1ccc(CN2CCN(Cc3c[nH]c4ccccc34)CC2)cc1.O=C(O)C(=O)O | -67.5
32 | COc1ccc(C(=O)Nc2c3c(nn2C(C)(C)C)CS(=O)(=O)C3)cc1OC | 13.1
33 | CCOC(=O)c1nn(-c2ccc(C)cc2)c2nc(Nc3ccccc3)cc(=O)n12 | 21.9
34 | CN(C)C1=NCCN1CCCC1CCCCC1 | -38.6
35 | Cc1ccc(S(=O)(=O)CCC(=O)OCC(=O)N2CC(=O)Nc3ccccc32)cc1 | -22.1
36 | CCOc1ccc(NC(=O)CCC(=O)Nc2cc(OC)c(NC(=O)c3ccco3)cc2OC)cc1 | 10.4
37 | COc1cccc(CNCc2ccc(OC)cc2OC)c1.O=C(O)C(=O)O | -14.1
38 | CCOc1ccc(/C=N/Nc2cc(C)nc(N3CCOCC3)n2)cc1 | 3.47
39 | C[n+]1ccccc1C1CCCC/C1=N\Nc1ccc([N+](=O)[O-])cc1[N+](=O)[O-].[I-] (centres unmarked) | -11.8
40 | O=C(c1cc(F)cc2c1OCOC2)N1CCN(c2ccc(F)cc2)CC1 | -16
41 | COc1ccc(OC)c(NC(=O)C2C3CC4OC(=O)C2C4C3)c1 (centres unmarked) | 11.2
42 | CC(C)Cn1c(N)c(C(=O)COC(=O)/C=C/c2cccs2)c(=O)n(C)c1=O | -49.9
43 | CC(=O)c1ccc(-c2ccc(C(=O)NCC3CCCO3)o2)cc1 (centres unmarked) | -50.5
44 | CN(c1ccccc1)S(=O)(=O)c1cccc(NC(=O)c2ccc(=O)[nH]c2)c1 | -11.7
45 | O=Nc1ccc(NOC(=O)c2ccccc2Br)cc1 | 3.45
46 | CCN1C(=O)Nc2cccc3cccc1c23 | 1.65
47 | NC(=O)c1ccc(NC(=O)CSc2nnc(C3CCCCC3)n2N)cc1 | 18
